Only some compounds are listed: those with a hit (about 2.2% of all), similar ones and a draw of the others.
EWS-Fli inh: blocks EWS/Fli oncoprotein-driven transcription | A673 NR0B1-luciferase reporter, viability-normalised | inhibition, % at 12.6 µM | 0.67% of 350,000 active;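 active = mean inhibition of at least 50% after viability correction, with every replicate also passing that limit; inconclusive = mean reaches 50% but only one of two replicates passes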;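 note: firefly luciferase signal divided by Alamar Blue viability fluorescence both relative to DMSO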
PGC1a acetyl inh: lowers PGC1a acetylation signal in U2OS cells; AlphaScreen anti-acetyl-lysine; with virally co-expressed GCN5 acetyltransferase; inhibition, % at 15.6 µM; 0.17% of 350,000 active; AID 651687;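 active = every replicate shows inhibition of at least 40%; inconclusive = mean inhibition at least 40% but some replicate below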;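 note: 0% = neutral control wells and 100% = positive control wells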
PAX8 inh HTS: inhibitors of PAX8 transcriptional activity in RMG-I cells; RMG-I TPO-luciferase reporter, SteadyGlo, 24 h; inhibition, % at 12.6 µM; 1.2% of 360,000 active;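 active = mean replicate inhibition at least 60% with every replicate also reaching 60%; inconclusive = only one of the two criteria is met; inactive = mean below 60% and not all replicates reaching 60%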;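 note: luciferase light reporting Pax8 driven TPO promoter activity; plate controls were median of neutral control wells for no effect and mitoxantrone controls for full effect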
TRPM1 prom inh: reduces MITF-dependent TRPM1 promoter luciferase signal | SK-MEL-5 TRPM1 promoter luciferase, 24 h | inhibition, % at 12.5 µM | 0.83% of 330,000 active | AID 488899;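 active = mean inhibition across replicates of 60% or more, whatever share of single replicates reaches that level; inconclusive = some that reach 60%, reason not given; inactive = mean inhibition across replicates below 60%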
LMP1 NFkB inh: Epstein-Barr LMP1 NF-kappaB reporter inhibition. LMP1-induced NF-kappaB luciferase reporter cells, luminescence. inhibition, % at 12.5 µM. 0.69% of 350,000 active; in the data active = inhibition above about 41%; inconclusive = no clear call, values can overlap the other calls;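 note: 0% = neutral control wells and 100% = reference inhibitor control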
LGR2 antag: Drosophila LGR2 receptor signaling inhibition | HEK293 LGR2, CRE-luciferase, bursicon-stimulated, 4 h | inhibition, % at 9.99 µM | 0.35% of 380,000 active;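 active = drop in luminescence signal, shown as inhibition above about 50% in the replicate tests, limit read from the data, passing the limit was not always enough; inconclusive = probably only some replicates passing the limit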;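 note: agonist challenge used bursicon conditioned medium at about half maximal strength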
Starred values were filed as active, the others as inactive; ! = repeats disagree.

What do the screens show for `CN(C)Cc1cc(C(C)(C)C)cc(N2CCOCC2)c1O`?
EWS-Fli inh: 3; PGC1a acetyl inh: 7; PAX8 inh HTS: 12; TRPM1 prom inh: 10; LMP1 NFkB inh: 68*; LGR2 antag: -4

How did COc1cc(C(C)=O)ccc1OCC(O)Cn1nc(C)c(Br)c1C (configuration not stated) do in these assays?
EWS-Fli inh: -5; PGC1a acetyl inh: 11; PAX8 inh HTS: -27; TRPM1 prom inh: -6; LMP1 NFkB inh: 62*; LGR2 antag: -13

How did COc1ccc(S(=O)(=O)Nc2cccc3c2O[C@@H](CN(C)S(=O)(=O)c2ccc(Cl)cc2)[C@H](C)CN([C@H](C)CO)C3=O)cc1 do in these assays?
EWS-Fli inh: 0; PGC1a acetyl inh: 5; PAX8 inh HTS: -15; LGR2 antag: 28

Results for Cc1ccccc1S(=O)(=O)N1C[C@H](O)COC[C@@H]2O[C@H](CC(=O)NCCc3ccccc3)CC[C@H]21 ?
EWS-Fli inh: 0; PGC1a acetyl inh: 2; PAX8 inh HTS: 8; LGR2 antag: 8

What do the screens show for `O=C(Nc1ccc([N+](=O)[O-])cc1)c1ccc(S(=O)(=O)N2CCCC2)cc1`?
EWS-Fli inh: 1; PAX8 inh HTS: -4; TRPM1 prom inh: 3; LMP1 NFkB inh: 1; LGR2 antag: 10

How did c1ccn2cc(-c3ccc4c(c3)OCCO4)nc2c1 do in these assays?
EWS-Fli inh: 54*; PGC1a acetyl inh: 5; PAX8 inh HTS: 56; TRPM1 prom inh: 34; LMP1 NFkB inh: 57*; LGR2 antag: 91*

How did COc1cc(NC(=O)c2cc3ccccc3cc2O)c(OC)cc1Cl do in these assays?
EWS-Fli inh: -10; PGC1a acetyl inh: -15; PAX8 inh HTS: 72*; TRPM1 prom inh: 29; LMP1 NFkB inh: 9; LGR2 antag: 35

What do the screens show for `N#C/C(=C\c1cccn1-c1ccccc1)C(=O)NC1CCCCC1`?
EWS-Fli inh: 62*; PAX8 inh HTS: 21; TRPM1 prom inh: 14; LMP1 NFkB inh: -2

What do the screens show for `Cc1cc(O)c(C(=O)/C=C/c2ccc(Cl)cc2)c(=O)o1`?
EWS-Fli inh: -29; PGC1a acetyl inh: 7; PAX8 inh HTS: -74; TRPM1 prom inh: -10; LMP1 NFkB inh: -16; LGR2 antag: -36

How did CCOC(=O)c1ccc2ncc(C(=O)OCC)c(NCCCN3CCOCC3)c2c1 do in these assays?
PGC1a acetyl inh: -24; TRPM1 prom inh: -16; LMP1 NFkB inh: -21

What do the screens show for `CN(C)C(=O)c1ccc(-c2ccc(C3[C@@H]4CN(C(=O)C5CCCCC5)C[C@H]3N4)cc2)cc1` (some centres not stated)?
EWS-Fli inh: -6; PGC1a acetyl inh: 4; PAX8 inh HTS: -8; LGR2 antag: 6

How did COc1ccc(S(=O)(=O)N2CCCCN3[C@@H](CO)[C@H](c4ccc(C#CC(C)C)cc4)[C@@H]3C2)cc1 do in these assays?
EWS-Fli inh: 27; PGC1a acetyl inh: -8; PAX8 inh HTS: 74*; LGR2 antag: 10

How did C/C=C/c1ccc2c(c1)O[C@H](CN(C)C(=O)Nc1cc(F)ccc1F)[C@@H](C)CN([C@H](C)CO)S2(=O)=O do in these assays?
EWS-Fli inh: 24; PGC1a acetyl inh: 15; LGR2 antag: 4

Results for C[C@@H]1CN([C@H](C)CO)S(=O)(=O)c2ccc(C#C[C@@H](C)O)cc2O[C@@H]1CN(C)C(=O)c1ccccc1 ?
EWS-Fli inh: -3; PGC1a acetyl inh: 0; LGR2 antag: 23

How did O=C(Nc1ccc(F)cc1)N1CC(=O)N2[C@H](CO)[C@H](c3ccc(C#Cc4ccc(F)cc4)cc3)[C@H]2C1 do in these assays?
EWS-Fli inh: -4; PGC1a acetyl inh: -10; PAX8 inh HTS: -15; LGR2 antag: 7

What do the screens show for `COc1ccccc1NC(=O)c1cnc(SCC(=O)NCC2CCCO2)n(C)c1=O` (configuration not stated)?
EWS-Fli inh: 11; PGC1a acetyl inh: -3; PAX8 inh HTS: 3; TRPM1 prom inh: 68*; LMP1 NFkB inh: -15; LGR2 antag: 4

How did Cc1ccc(/C=C2/C(=O)ON=C2c2ccccc2)o1 do in these assays?
EWS-Fli inh: 22; PGC1a acetyl inh: -16; PAX8 inh HTS: -14; TRPM1 prom inh: 71*; LMP1 NFkB inh: -14; LGR2 antag: 13

Results for COc1cccc(-c2ccc3c(c2)[C@@H]2[C@@H](CCN2C(=O)CC2CC2)[C@H](CO)N3C)c1 ?
EWS-Fli inh: -4; PGC1a acetyl inh: 12; PAX8 inh HTS: 67*; LGR2 antag: 4
